Data published in the supplement of paper PMC10849652.
Targets with a hit are over-represented here; the source holds about 8,800 in all. About 0.5% of all pairs of compound and target were hits.

How the values were obtained:
Assay in all cases: log2 fold change, soluble protein after heating vs DMSO (PISA); higher = thermal stabilisation; K562 lysate, 10 uM; active = over 0.2 and 3.5 SD of the protein, either way, in both replicates (recomputed)
[1] = compound: C1=CC=C(C=C1)[C@H](COC2=CC3=C(C=C2)NC(=O)N3)NC(=O)C4=CC=CN(C4=O)CC5=CC(=C(C=C5)F)F
Outline: (§1)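 Thermal stability, expressed as log-two fold change relative to solvent controls, is given from duplicates. Crude K562 extract in PBS pH 7.4 with 1 mM MgCl2, at 1 mg/mL protein, was treated with 10 μM compound for 30 min and heated in aliquots for 3 min across 48°C-58°C. After pooling, adjustment to 0.5% NP-40 at 4°C and centrifugation at 21,000xg for 90 min, supernatant protein was measured by TMTpro 16plex LC-MS/MS with channel sums equalised.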

[2] = compound: CC1=C(SC2=C1C(=N[C@H](C3=NN=C(N32)C)CC(=O)N)C4=CC=C(C=C4)Cl)C
Outline: as §1

[3] = compound: CC1=C2C(=CC=C1)N=C(N(C2=O)C3=CC=CC=C3C)CN4C=NC5=C(N=CN=C54)N
Outline: as §1

[4] = compound: Cc1sc2c(c1C)C(c1ccc(Cl)cc1)=N[C@@H](CC(=O)OC(C)(C)C)c1nnc(C)n1-2
Outline: as §1

[5] = compound: c1ccc([C@@H]2C[C@H]2NC2CCNCC2)cc1
Outline: as §1

Measured: log2 fold change

GNE isoform 2 (UniProt Q9Y223)
UniProt Q9Y223, sequence (Q9Y223 whole entry, looked up): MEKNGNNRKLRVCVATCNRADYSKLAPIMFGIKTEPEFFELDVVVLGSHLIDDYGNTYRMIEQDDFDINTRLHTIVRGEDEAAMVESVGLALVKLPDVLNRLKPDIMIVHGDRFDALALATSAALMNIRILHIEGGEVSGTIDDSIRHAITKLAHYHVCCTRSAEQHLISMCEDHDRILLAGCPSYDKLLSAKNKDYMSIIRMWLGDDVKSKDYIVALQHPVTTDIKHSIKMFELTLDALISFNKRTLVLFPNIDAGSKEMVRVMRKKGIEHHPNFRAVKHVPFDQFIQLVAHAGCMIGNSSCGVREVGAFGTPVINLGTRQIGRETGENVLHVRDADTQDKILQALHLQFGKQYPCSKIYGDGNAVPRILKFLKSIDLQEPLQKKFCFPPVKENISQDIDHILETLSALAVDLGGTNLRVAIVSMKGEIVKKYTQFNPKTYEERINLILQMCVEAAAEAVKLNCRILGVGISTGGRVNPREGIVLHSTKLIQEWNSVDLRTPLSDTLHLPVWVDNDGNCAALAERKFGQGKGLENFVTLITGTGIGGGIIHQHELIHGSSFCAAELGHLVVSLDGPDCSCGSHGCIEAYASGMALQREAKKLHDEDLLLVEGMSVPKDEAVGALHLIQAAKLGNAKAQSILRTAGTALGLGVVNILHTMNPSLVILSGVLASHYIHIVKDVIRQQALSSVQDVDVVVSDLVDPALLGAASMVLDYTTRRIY
inactive: [1] -0.072 | [2] 0.006 | [3] 0.023 | [4] 0.007 | [5] 0.06

HNRNPDL (UniProt O14979)
UniProt O14979, sequence (O14979 whole entry, looked up): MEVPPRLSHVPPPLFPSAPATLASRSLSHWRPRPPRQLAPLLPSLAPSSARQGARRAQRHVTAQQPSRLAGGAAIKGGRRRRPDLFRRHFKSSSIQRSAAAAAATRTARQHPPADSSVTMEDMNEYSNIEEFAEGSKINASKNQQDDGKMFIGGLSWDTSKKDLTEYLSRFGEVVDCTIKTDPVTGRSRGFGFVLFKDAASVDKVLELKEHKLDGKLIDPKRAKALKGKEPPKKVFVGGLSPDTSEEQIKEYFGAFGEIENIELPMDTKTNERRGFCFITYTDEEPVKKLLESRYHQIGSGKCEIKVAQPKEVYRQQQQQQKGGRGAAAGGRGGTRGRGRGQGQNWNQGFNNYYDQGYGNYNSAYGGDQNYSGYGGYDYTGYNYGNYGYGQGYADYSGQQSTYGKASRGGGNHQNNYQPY
inactive: [1] 0.033 | [2] 0.002 | [3] 0 | [4] 0.048 | [5] -0.071

HSPB1 (UniProt P04792)
UniProt P04792, sequence (P04792 whole entry, looked up): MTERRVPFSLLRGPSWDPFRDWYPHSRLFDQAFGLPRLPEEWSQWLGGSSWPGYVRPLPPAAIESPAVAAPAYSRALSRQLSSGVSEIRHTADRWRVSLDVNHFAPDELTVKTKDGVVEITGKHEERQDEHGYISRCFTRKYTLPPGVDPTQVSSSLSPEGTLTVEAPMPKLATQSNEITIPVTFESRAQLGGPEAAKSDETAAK
inactive: [1] -0.091 | [2] 0.002 | [3] 0.002 | [4] -0.017 | [5] 0.028

ISY1 isoform 1 (UniProt Q9ULR0)
UniProt Q9ULR0, sequence (Q9ULR0 whole entry, looked up): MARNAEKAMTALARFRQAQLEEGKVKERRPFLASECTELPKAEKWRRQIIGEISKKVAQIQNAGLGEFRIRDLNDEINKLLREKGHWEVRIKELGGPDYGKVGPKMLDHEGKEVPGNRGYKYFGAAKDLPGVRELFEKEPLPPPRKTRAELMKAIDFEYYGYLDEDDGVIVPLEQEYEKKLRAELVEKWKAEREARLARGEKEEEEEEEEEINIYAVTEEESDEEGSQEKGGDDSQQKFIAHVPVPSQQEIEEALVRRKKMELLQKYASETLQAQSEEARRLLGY
inactive: [1] 0.016 | [2] 0 | [3] 0.001 | [4] -0.12 | [5] -0.004

HLTF (UniProt Q14527)
UniProt Q14527, sequence (Q14527 whole entry, looked up): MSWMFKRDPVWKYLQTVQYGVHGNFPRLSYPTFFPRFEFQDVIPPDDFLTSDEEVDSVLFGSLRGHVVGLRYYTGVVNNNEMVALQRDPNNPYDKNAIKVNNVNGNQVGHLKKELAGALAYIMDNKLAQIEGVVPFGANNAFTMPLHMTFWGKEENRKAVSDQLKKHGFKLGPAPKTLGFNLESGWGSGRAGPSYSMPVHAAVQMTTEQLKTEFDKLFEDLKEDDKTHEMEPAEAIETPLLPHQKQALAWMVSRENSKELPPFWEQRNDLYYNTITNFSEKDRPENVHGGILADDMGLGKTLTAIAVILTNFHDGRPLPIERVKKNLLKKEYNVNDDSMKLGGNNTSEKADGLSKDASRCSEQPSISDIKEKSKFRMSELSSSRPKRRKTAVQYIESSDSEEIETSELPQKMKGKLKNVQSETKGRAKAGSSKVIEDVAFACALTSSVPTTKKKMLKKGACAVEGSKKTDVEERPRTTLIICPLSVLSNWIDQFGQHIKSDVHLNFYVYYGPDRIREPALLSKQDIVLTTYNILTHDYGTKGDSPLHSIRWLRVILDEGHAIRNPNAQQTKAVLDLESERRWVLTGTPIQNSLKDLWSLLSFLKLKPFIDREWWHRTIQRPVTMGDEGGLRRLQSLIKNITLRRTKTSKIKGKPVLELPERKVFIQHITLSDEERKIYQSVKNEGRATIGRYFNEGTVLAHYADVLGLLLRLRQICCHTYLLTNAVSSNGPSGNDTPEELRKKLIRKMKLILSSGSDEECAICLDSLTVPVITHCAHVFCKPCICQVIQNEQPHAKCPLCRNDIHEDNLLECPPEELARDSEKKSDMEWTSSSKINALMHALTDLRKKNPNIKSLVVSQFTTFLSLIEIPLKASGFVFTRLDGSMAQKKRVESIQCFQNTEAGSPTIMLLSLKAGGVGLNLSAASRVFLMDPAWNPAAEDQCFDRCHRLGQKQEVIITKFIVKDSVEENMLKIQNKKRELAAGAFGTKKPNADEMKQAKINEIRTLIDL
inactive: [1] -0.053 | [2] -0.006 | [3] -0.065 | [4] 0.028 | [5] 0.011

HIST2H2AA3 (UniProt Q6FI13)
inactive: [1] 0.017 | [2] 0 | [3] -0.111 | [4] 0.268 | [5] 0.277

INPP4A (UniProt Q96PE3)
inactive: [1] -0.079 | [2] 0.112 | [3] 0.027 | [4] 0.036 | [5] 0.017

GTF2I (UniProt P78347)
UniProt P78347, sequence (P78347 whole entry, looked up): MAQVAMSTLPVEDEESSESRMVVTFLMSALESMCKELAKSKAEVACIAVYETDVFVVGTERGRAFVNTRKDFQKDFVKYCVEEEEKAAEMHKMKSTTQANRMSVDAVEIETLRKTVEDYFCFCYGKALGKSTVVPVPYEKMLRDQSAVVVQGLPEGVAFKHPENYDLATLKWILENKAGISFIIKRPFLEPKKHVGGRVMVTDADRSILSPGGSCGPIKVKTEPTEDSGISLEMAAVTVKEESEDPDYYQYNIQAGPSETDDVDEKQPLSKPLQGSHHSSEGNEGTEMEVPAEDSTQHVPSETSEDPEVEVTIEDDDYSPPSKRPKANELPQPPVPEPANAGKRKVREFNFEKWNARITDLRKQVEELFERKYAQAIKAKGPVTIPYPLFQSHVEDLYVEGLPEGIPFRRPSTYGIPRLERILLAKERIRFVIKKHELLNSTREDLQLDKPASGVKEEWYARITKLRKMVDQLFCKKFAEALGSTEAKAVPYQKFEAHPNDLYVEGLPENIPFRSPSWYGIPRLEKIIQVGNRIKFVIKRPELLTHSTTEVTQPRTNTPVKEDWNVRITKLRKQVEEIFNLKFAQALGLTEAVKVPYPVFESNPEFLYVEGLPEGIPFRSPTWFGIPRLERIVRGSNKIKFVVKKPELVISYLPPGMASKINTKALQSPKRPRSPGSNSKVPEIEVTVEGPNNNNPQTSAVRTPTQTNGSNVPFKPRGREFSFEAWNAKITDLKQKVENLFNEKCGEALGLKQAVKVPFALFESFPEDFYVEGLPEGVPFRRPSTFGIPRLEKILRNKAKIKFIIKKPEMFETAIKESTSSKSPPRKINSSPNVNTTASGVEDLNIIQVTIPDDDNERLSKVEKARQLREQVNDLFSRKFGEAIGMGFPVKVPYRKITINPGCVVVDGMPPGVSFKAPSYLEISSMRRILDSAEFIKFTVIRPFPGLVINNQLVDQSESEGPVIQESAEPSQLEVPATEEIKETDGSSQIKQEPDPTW
inactive: [1] -0.026 | [2] 0 | [3] 0.009 | [4] 0.015 | [5] 0.061

HAUS6 (UniProt Q7Z4H7)
UniProt Q7Z4H7, sequence (Q7Z4H7 whole entry, looked up): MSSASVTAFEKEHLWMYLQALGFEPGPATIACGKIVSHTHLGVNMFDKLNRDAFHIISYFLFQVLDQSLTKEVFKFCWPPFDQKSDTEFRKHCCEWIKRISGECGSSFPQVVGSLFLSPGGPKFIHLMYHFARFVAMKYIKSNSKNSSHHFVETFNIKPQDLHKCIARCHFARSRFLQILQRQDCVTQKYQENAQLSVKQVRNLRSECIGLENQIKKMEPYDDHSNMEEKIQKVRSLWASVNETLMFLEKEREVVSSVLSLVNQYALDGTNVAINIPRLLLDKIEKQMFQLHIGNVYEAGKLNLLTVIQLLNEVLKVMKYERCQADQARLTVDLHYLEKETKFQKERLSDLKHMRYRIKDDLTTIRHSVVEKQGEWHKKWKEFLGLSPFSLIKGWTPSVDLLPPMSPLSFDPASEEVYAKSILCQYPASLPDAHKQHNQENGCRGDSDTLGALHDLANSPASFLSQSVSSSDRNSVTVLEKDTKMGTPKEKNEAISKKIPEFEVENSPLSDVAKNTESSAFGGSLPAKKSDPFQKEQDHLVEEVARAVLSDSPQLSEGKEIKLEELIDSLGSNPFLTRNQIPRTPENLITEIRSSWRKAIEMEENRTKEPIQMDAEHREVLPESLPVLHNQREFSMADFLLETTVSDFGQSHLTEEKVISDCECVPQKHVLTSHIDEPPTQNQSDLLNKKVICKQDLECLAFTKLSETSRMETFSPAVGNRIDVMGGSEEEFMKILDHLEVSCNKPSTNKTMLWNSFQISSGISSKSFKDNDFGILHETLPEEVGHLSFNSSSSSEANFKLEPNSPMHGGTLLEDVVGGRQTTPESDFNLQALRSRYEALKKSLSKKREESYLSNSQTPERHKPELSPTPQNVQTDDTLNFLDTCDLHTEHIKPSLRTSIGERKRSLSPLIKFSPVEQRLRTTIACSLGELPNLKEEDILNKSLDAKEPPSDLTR
inactive: [1] 0 | [2] -0.012 | [3] 0.021 | [4] 0.005 | [5] 0.041
